Source: PubChem BioAssay (National Center for Advancing Translational Sciences (NCATS))
ELG1 genotox: induces genotoxicity in HEK293T cells with luciferase-tagged ELG1. HEK293T ELG1-luciferase reporter, luminescence, 16 h. Potency, µM (doses to about 46 µM), without a hit: at the top dose activity change, positive = activation, usual class: activators. 1.3% of 330,000 active. AID 504466; also: % of control where 0% means no effect; nearly all actives have a fitted effect of over 60% in size
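DMSO vehicle served as control against compound-treated ELG1-luciferase HEK293T cells; exposure lasted 16 hr at 37 °C and 5% CO2, followed by ONE-Glo luminescence detection after 30 min.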
Luc counter: Kinase-Glo luciferase inhibition (counter-screen). Potency, µM (top dose mostly 38.3 µM), for inactives: at the highest dose activity change, negative = inhibition, most hits filed as inhibitors. Kinase-Glo luciferase, ATP luminescence, 8 min. 0.28% of 200,000 active. Q27757. AID 1379; also: % is scaled to controls: 0 for no effect and ±100 for the full control effect; nearly all actives have a fitted effect of over 60% in size
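Kinase-Glo luciferase light output from ATP and luciferin was measured with 10 uM ATP, within the enzyme's linear range. Buffer: 50 mM imidazole pH 7.2, 50 mM KCl, 7 mM MgCl2, 0.01% Tween 20, 0.05% BSA; luminescence read after 8 min at ambient temperature.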
FLuc modulator: firefly luciferase modulation, counter-screen for miR-21 project; P08659; purified FLuc, Km substrates, luminescence inhibition; Potency, µM (series often up to 57.5 µM), for the others: at the highest dose activity change, negative = inhibition, usual class: inhibitors; 6.9% of 360,000 active;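 also: plate controls were vehicle for no effect and reference inhibitor for full effect; nearly all actives have a fitted effect of over 55% in size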
Target sequence (P08659 whole entry, looked up): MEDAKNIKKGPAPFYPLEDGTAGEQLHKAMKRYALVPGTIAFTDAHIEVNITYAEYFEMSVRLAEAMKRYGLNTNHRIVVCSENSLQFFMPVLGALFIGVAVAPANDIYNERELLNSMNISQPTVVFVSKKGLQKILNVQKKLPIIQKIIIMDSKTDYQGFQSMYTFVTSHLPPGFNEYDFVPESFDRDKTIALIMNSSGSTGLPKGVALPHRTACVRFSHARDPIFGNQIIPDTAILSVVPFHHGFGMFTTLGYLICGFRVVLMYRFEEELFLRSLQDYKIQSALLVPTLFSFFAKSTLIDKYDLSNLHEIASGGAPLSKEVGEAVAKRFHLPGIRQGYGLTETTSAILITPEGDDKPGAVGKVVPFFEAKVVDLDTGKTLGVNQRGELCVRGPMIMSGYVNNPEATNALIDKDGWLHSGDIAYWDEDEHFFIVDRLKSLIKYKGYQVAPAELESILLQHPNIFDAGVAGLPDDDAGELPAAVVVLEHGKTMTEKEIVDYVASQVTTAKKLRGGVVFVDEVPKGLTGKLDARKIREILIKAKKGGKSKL
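Purified P. pyralis luciferase, 10 nM final, with Km-level 10 uM D-luciferin and 10 uM ATP in 50 mM Tris acetate pH 7.5, 10 mM Mg acetate, 0.01% Tween-20, 0.05% BSA; 6-point qHTS titration about 60 µM downward; luminescence read.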
Rab9 promoter act: Rab9 promoter activation | Huh7 Rab9 promoter-luciferase reporter, luminescence, 24 h | Potency, µM (titrated, usually from 9.22 µM), for inactives: at the highest dose activation, negative = inhibition, usual class: activators | 2.8% of 320,000 active | AID 485297; also: % of control where 0% means no effect; nearly all actives have a fitted effect of over 60% in size
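Luminescence read-out: Huh7 cells stably expressing Rab9-luciferase, treated 24 h with compound at 37 °C, then lysed with luciferase reagent for 10 min at ambient before reading.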
SMN2 splice up: SMN2 splice variant enhancement. HEK293 SMN2-luciferase splicing reporter, luminescence, 30-36 h. Potency, µM (doses to about 46.1 µM), inactives show top-dose activity change, positive = activation, actives largely listed as activators. 2.8% of 210,000 active. AID 1458; also: % of control where 0% means no effect; nearly all actives have a fitted effect of over 55% in size
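HEK293 cells carry an SMN2 minigene-luciferase reporter in which exon 7 inclusion puts luciferase in frame. Cells were seeded at 2000 cells/well, attached for 10-12 hours, then exposed to compounds for 30-36 hours at 37C before ONE-Glo luminescence.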
NPC1 promoter act: NPC1 promoter activation. Huh7 NPC1 promoter luciferase reporter, 24 h. Potency, µM (highest dose often 9.22 µM), for inactives: top-dose activation, most hits filed as activators. 2.4% of 320,000 active. AID 485313; also: % of control where 0% means no effect; nearly all actives have a fitted effect of over 60% in size
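Huh7 reporter cells (NPC1 promoter driving luciferase) are dosed with compound for 24 h at 37 °C, 5% CO2; luciferase detection reagent is then added and luminescence measured after 10 min at ambient temperature.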
* hit, by the source's call; ? = inconclusive; nt = not tested or not shown; [ ] = another dose, or the depositor's remark. Shown are actives, neighbours in structure and some others; about 7.5% of the full set was active somewhere. Calls follow the shape of the dose curve; as a rule, active = well fitted curve in the direction sought with a large enough effect; inconclusive = small, poorly fitted or top-dose-only effect, or another doubt; inactive = no such curve, though single readings can be large; an effect the other way counts as inactive or inconclusive. Potency is read from the fitted curve at half-maximal effect.

SMILES	ELG1 genotox	Luc counter	FLuc modulator	Rab9 promoter act	SMN2 splice up	NPC1 promoter act
Cc1ccnc(NC(=O)CC(NC(=O)c2ccccc2Cl)c2ccccc2)c1 (stereo not drawn)	21µM*	nt	11µM*	-2%	nt	0%
CSc1nc2ccccc2n1CC(=O)Nc1ccccc1	7%	0%	1%	1%	-1%	-3%
CC(=O)Nc1csc2ccccc12	-2%	-2%	1%	0%	18%	1%
COc1ccccc1-c1nnc(NC(=O)c2ccc3c(c2)OCO3)s1	13%	-2%	1%	-13%	?	-7%
C/C(=N/NC(=O)c1ccc2c(c1)OCO2)c1ccc(NC(=O)c2ccc(F)cc2)cc1	15µM*	nt	-7%	23%	nt	16%
O=C(c1cccc(Cl)c1)N1c2ncnn2C2(CCCCC2)[C@@H]2CCCC[C@@H]21	nt	nt	-7%	nt	nt	nt
C(=N\Nc1nc2ccccc2[nH]1)/c1cccs1	?	nt	3.8µM*	4µM*	nt	3.2µM*
COc1ccc(NC(=O)c2c(NCc3ccc(N(C)C)cc3)sc3c2CCC3)cc1	nt	nt	11µM*	nt	nt	nt
Cc1ccc(-c2nn[nH]n2)cc1Cl	2%	nt	17µM*	-5%	nt	1%
COc1ccc(-c2nsc3c(N4CCN(S(=O)(=O)c5ccccc5F)CC4)ncnc23)cc1	2%	0%	-15%	1%	-13%	1%
CC(c1ccccc1)c1nnc(N)s1 (stereo not drawn)	0%	-1%	-3%	7%	nt	-3%
CCOC(=O)C(C)n1nc(/C=C/c2ccc(OC)cc2)ccc1=O (stereo not drawn)	3%	2%	-13%	-6%	7%	8%
COC(=O)c1cc2sccc2n1CC(=O)Nc1ccc(OC)c(OC)c1	nt	nt	-8%	nt	-6%	nt
CCCn1c(=O)c(C(=O)N/N=C/c2ccc(F)cc2)c(O)c2ccccc21	-3%	nt	1%	-6%	nt	1%
COc1ccc(-c2nc3sc(CCNC(=O)c4cc(Cl)ccc4OC)c(C)n3n2)cc1	nt	nt	7.6µM*	nt	nt	nt
CCNC(=S)N/N=C/c1cccc(/C=N/NC(=S)NCC)c1	-1%	1%	2%	14%	3%	9%
O=C(Nc1ccon1)c1ccc(N2CCCCC2)c([N+](=O)[O-])c1	16%	7%	12µM*	2µM*	14µM*	2.8µM*
Cc1ccc(O)c(C(=O)c2cc(C#N)c(=O)n(-c3nccs3)c2)c1	-3%	3%	-12%	-1%	nt	-2%
CCC(C)N1CC(O)=C(c2nc3ccccc3[nH]2)C1=N (stereo not drawn)	?	2%	17µM*	?	-6%	?
Cc1cccc2c1-c1sc(C(=O)N3CCCCC3)cc1CO2	?	nt	13µM*	4µM*	nt	3.5µM*
CCc1ccc(C(=O)Nc2cc3c(cc2Cl)OCCCO3)cc1	?	-1%	6µM*	1.6µM*	25µM*	1.8µM*
O=C(O)c1ccc2nc(-c3cc4cc(Cl)ccc4oc3=O)[nH]c2c1	nt	nt	21µM*	nt	nt	nt
Cc1cccc(OCCCOc2cccc3cccnc23)c1C	-1%	0%	?	5%	-21%	-3%
COc1cc(C(=O)NS(=O)(=O)c2ccccc2C)ccc1Cc1cn(C)c2ccc(NC(=O)OC3CCCC3)cc12	nt	nt	11µM*	0%	nt	6%
COc1ccc(OCC(=O)N2CCN(C(=O)c3ccc(OC)cc3)CC2)cc1	nt	nt	-8%	nt	-7%	nt
CC(=O)c1ccc(NC(=O)Nc2ccc([N+](=O)[O-])cc2)cc1	?	-1%	-16%	27%	13µM*	?
CCCOc1ccc(-c2nnc(N)s2)cc1	18µM*	-4%	7.6µM*	?	?	?
CC1CCCN(S(=O)(=O)c2ccc(NC(=O)c3nc(SC(C)C)ncc3Cl)cc2)C1 (stereo not drawn)	nt	nt	-3%	nt	2%	nt
